In the library only some 2.4% were active in any assay of this set; here they are far more common.
PPC-1+TRAIL kill: PPC-1 cancer cell killing with TRAIL present. PPC-1 cells + TRAIL, ATPLite viability luminescence. cell killing (% activity), % at 4 µM or 5 µM. 220,000 tested, 0.41% active;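 active means cell killing above 50% in the first pass at 4 µM, then a duplicate retest at 5 µM averaging 50% or more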
HSP90 inh: HSP90 refolding inhibition in rabbit reticulocyte lysate; luciferase refolding luminescence, 3 h; inhibition, % at 5.6 µM; 290,000 tested, 0.91% active; AID 1789;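 active means inhibition above the screen-wide mean plus 3 SD, computed separately per campaign, cut at about 16% in these data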;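 further: inhibitors lower the luminescence because luciferase stays unfolded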
TRAIL sens C8: sensitizes caspase-8 expressing cells to TRAIL | NB7+C8 cells + TRAIL, ATPlite viability luminescence | inhibition (viability loss, TRAIL sensitization), % at 10 µM | 360,000 tested, 1% active;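 active means compounds causing at least 50% loss of cell viability in the single-dose screen, relative to plate controls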
STAT3 blocker: inhibitors of IL-6 induced STAT3 signaling; U3A cells, IL-6 STAT3-luciferase reporter, luminescence; host cell line lacks STAT1; inhibition, % at 5.5 µM; 190,000 tested, 0.89% active; AID 862;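 active means inhibition above the mean inhibition across all screened compounds plus 3 SD, cut at about 44% in these data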
HSF1 inh: HSF1 inhibition; NIH3T3-HGL HSE-luciferase, MG132-induced, luminescence 8 h; active compounds read low; activity change, negative = inhibition, % at 7.5 µM (by protocol); 300,000 tested, 0.77% active; AID 2098;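 active means more than half of replicate wells show activity change below -50%, luminescence cut by over half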;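 further: luciferase reports HSF-1 transcriptional activity via heat shock element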
STAT1 blocker: inhibitors of IFN-gamma induced STAT1 signaling; inhibition, % at 5.5 µM; 200,000 tested, 0.35% active; NIH 3T3 STAT1-luciferase reporter, luminescence;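 active means inhibition above a set limit, the mean inhibition across all tested compounds plus 3 SD, cut at about 34% in these data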
HSP90 inh confirm: confirmation of HSP90 inhibitors. shares compounds with HSP90 inh. rabbit reticulocyte lysate, luciferase refolding luminescence, 3 h. inhibition, % at 5.9 µM. 2,300 tested, 64% active. AID 1846; in the data active means inhibition above about 18%
FLuc counter: counter-screen for HSP90 inhibitors: inhibitors of firefly luciferase; shares compounds with HSP90 inh; purified native firefly luciferase, luminescence; inhibition, % at 5.9 µM; 2,300 tested, 48% active;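 active means inhibition above the mean inhibition of all tested sample wells plus 3 SD, cut at about 10% in these data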
Target sequence (P08659 whole entry, looked up): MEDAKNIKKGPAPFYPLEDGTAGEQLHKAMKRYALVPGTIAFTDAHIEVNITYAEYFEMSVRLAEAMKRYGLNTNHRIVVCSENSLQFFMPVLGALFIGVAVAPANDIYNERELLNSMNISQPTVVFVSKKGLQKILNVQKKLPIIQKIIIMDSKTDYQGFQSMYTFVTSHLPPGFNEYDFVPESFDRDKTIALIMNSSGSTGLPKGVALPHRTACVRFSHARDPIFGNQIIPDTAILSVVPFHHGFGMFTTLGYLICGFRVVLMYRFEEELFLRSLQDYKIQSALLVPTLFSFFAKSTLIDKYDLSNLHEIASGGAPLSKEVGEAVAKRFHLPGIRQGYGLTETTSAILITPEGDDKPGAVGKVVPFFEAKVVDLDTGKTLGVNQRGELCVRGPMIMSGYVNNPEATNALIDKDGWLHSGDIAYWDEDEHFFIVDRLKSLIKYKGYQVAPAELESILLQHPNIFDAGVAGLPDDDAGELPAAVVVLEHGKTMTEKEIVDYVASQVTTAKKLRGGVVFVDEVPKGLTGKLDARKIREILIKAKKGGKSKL
Hits are given with their value; – = inactive; · = not tested or not shown.

SMILES	PPC-1+TRAIL kill	HSP90 inh	TRAIL sens C8	STAT3 blocker	HSF1 inh	STAT1 blocker	HSP90 inh confirm	FLuc counter
Cc1cc2ccccc2c(=O)n1CC(=O)NCC(=O)N(C)Cc1ccccc1	–	–	–	–	–	–	·	·
COC1=CC(=O)C=C(OC)C1(O)CC(C)=O	·	·	–	·	·	·	·	·
CC(C)NC(=O)N(C)C[C@@H]1Oc2cc(Br)ccc2S(=O)(=O)N([C@@H](C)CO)C[C@H]1C	·	·	–	·	·	·	·	·
COc1ccccc1N1CCN(/N=C/c2ccc(C(=O)O)cc2)CC1	·	46	–	·	–	·	60	39
COc1cc(Br)c(C(=O)c2nccc3cc(OC)c(OC)cc23)cc1OC	·	42	–	·	–	·	19	–
O=[N+]([O-])c1ccccc1C=NNC(=S)NN=Cc1ccccc1[N+](=O)[O-]	·	·	–	·	·	·	·	·
CN(C)c1ccc(N=Nc2ccc(C(=O)O)cc2)cc1	·	31	51	·	–	·	53	84
COC(=O)c1cn[nH]c1NC(=S)Nc1ccc(Cl)c(Cl)c1	–	37	–	–	-60	–	44	44
Clc1c(CSc2nc3ccccc3o2)nc2sccn12	–	–	–	–	–	–	·	·
COc1cccc(COC(=O)C(Cc2ccccc2)NC(=O)c2ccco2)c1 (stereo not given)	·	·	–	·	·	·	·	·
Cc1ccc(-c2nnc(-c3ccccc3)o2)cc1	–	–	–	–	–	–	·	·
CC(C)NC(=O)C1(C)CSCC(=O)N1CCOc1ccccc1 (stereo not given)	·	·	–	·	·	·	·	·
CCn1c(C)cc(/C=C2/NC(=O)N(c3ccccc3)C2=O)c1C	–	31	–	–	-52	–	–	–
CC1(C(=O)NS(=O)(=O)c2ccc(Cl)cc2)CCN1C(=O)Cc1ccccc1Cl (stereo not given)	·	·	–	·	·	·	·	·
O=c1cc(-c2ccc(Cl)cc2)[nH][nH]1	–	29	–	–	–	–	–	–
CCc1cc(C(=O)Nc2ncccc2O)sc1C	·	43	–	·	–	·	53	43
CC(=N\NC(=O)c1ccccc1)/C(=N/O)C(=O)Nc1ccccc1	·	73	–	·	–	·	–	–
CC(C)NC(=O)c1onc(CSc2ccc(F)cc2)c1C(=O)O	–	–	–	–	–	–	·	·
C[C@H]1CN([C@@H](C)CO)C(=O)CCCn2nncc2CO[C@H]1CN(C)C(=O)NC1CCCCC1	·	·	–	·	·	·	·	·
O=C(c1cc(-c2ccc(Cl)cc2Cl)on1)N1CCCCCC1	·	19	–	·	–	·	34	18
COc1ccc(C(=O)N/N=C/c2ccc(OC)c(COc3ccc(F)cc3)c2)cc1	·	–	–	·	–	·	·	·
CC(C)(C)c1ccc(NC(=O)c2ccsc2)cc1	–	24	69	·	–	·	39	27
CCOc1ccc(-c2nc(CN3CCCCC3CCn3cccn3)c(C)o2)cc1 (stereo not given)	–	18	–	·	–	·	36	–
COCCN(Cc1nc(-c2ccc(-c3ccccc3)cc2)oc1C)C(C)C	·	85	–	·	–	·	89	21
Cc1n[nH]c(=S)n1/N=C/c1ccc(-c2ccccc2[N+](=O)[O-])o1	–	–	–	–	–	–	·	·
SMILES	PPC-1+TRAIL kill	HSP90 inh	TRAIL sens C8	STAT3 blocker	HSF1 inh	STAT1 blocker	HSP90 inh confirm	FLuc counter
O=C(NCCc1ccccc1)c1ccc2c(c1)OCCO2	·	85	83	·	-66	·	97	89
O=C(Nc1cccc(Cl)c1)c1nc[nH]c1C(=O)Nc1ccccc1F	·	·	–	·	·	·	·	·
CCOc1ccc(Nc2ncnc3c2cnn3Cc2ccccc2)cc1	–	23	–	–	–	–	–	–
Cc1ccc(C)c(N(Cc2cc3ccc(C)cc3[nH]c2=O)C(=O)c2ccco2)c1	–	18	–	·	–	·	–	–
O=C(CSc1nnc2ccc(-c3ccncc3)nn12)c1cccs1	–	66	–	–	–	–	–	–
O=C(NCCc1ccccc1)c1ccc2c(c1)OCCCO2	·	95	92	·	-83	·	95	90
Clc1ccc(OCCN2CCOCC2)cc1	·	18	–	·	–	·	–	–
COc1ccc(C(=O)Nc2ccc3ncccc3c2)cc1	·	29	83	·	–	·	49	29
CC(C)(C)C(=O)NC(=S)Nc1sc2c(c1C#N)CCCCC2	–	–	–	–	–	–	·	·
COc1ccc2cc(C#N)c(SCC(=O)N3CCCC3)nc2c1	–	–	–	–	–	–	·	·
COc1ccc(OC)c(/C=N/NC(=O)c2[nH]ncc2Br)c1	–	–	–	·	–	·	·	·
Cc1ccsc1C(=O)OCC(=O)NC1CCCCC1	·	·	–	·	·	·	·	·
CCOc1ccc(-c2nc(CSCC(=O)N3CCN(C(=O)c4ccco4)CC3)c(C)o2)cc1	–	37	–	–	–	–	46	–
CC(=O)N1C[C@H]2CON(C)[C@H]2C[C@H]1c1cccc(-c2cc(Cl)cc(Cl)c2)c1	·	·	–	·	·	·	·	·
O=C1/C(=C/c2ccccc2)CCCc2ccccc21	–	–	–	–	–	–	·	·
CCOC(CNCc1cc(C)c2[nH]c3ccccc3c2c1C)OCC	·	·	–	·	·	·	·	·
CCCn1c(N)c(N(CCOC)C(=O)CSc2cc(C)c3ccccc3n2)c(=O)[nH]c1=O	·	·	–	·	·	·	·	·
CCn1cnc2cc(NCc3nc4ccccc4n3Cc3ccccc3)ccc21	–	48	–	–	–	–	47	40
Cc1ccc(-n2nc3c(c2NC(=O)c2cccs2)CS(=O)(=O)C3)c(C)c1	·	86	–	·	–	·	–	–
COc1ccc(NC(=O)c2cccnc2)cc1	·	23	–	·	–	·	–	–
Cc1cccc(C(=O)Nc2nc(C)c(C(=O)Nc3ccc4c(c3)CCC4)s2)c1	–	80	–	–	–	–	83	15
CC1CCc2nc(NC(=O)CSc3nc4ccccc4o3)sc2C1 (stereo not given)	–	46	–	–	-59	–	51	49
O=C(NC(=O)c1ccccc1)Nc1ccccn1	·	74	89	·	–	·	93	86
Nc1ccc(C#Cc2ccc3sc4ccccc4c(=O)c3c2)cc1	·	·	–	·	–	·	·	·
CCOC(=O)N1CCN(C(C(=O)NC2CCCC2)c2cccc(OC)c2OC)CC1 (stereo not given)	·	·	–	·	·	·	·	·
SMILES	PPC-1+TRAIL kill	HSP90 inh	TRAIL sens C8	STAT3 blocker	HSF1 inh	STAT1 blocker	HSP90 inh confirm	FLuc counter
CCCC(=O)N(Cc1cc(=O)[nH]c2ccccc12)c1cccc(C)c1	·	–	–	·	–	·	·	·
Cc1nnc(N/N=C/c2ccc(-c3ccccc3F)o2)n1N	–	65	–	–	–	–	18	–
COc1cccc(OCc2cc(/C=N/Nc3ccc(C(=O)O)cc3)ccc2OC)c1	–	55	–	·	-73	·	66	56
Cc1c(N=Cc2nc3ccccc3n2C)c(=O)n(-c2ccccc2)n1C	–	32	–	–	–	–	37	26
CCCc1nc2ccc(Cl)cn2c1Cc1ccc(C)cc1	·	·	–	·	·	·	·	·
CCCOc1ccc(C2Nc3cccc4cccc(c34)N2)cc1	·	39	–	·	–	·	18	–
Cc1cc(C(=O)Nc2ccccn2)cs1	–	25	–	–	·	–	16	–
Cc1cc2ccccc2c(=O)n1CC(=O)NCC(=O)N(C)C1CCCCC1	–	28	–	–	–	–	–	–
CC(C)Oc1ccc(CN2CCC2(C)C(=O)Nc2cnc3ccccc3c2)cc1 (stereo not given)	·	·	–	·	·	·	·	·
